The full ranking holds about 33,000 sequences; the median of “e-score” is about -0.038, and the highest 2% start at about 0.33. The full list was thinned out, with the highest values kept by preference.

The target in the experiment is T1, GST-Rok-C97-191 (Bacillus subtilis subsp. subtilis str. …, UniProt O34857 97-191).
T1 sequence: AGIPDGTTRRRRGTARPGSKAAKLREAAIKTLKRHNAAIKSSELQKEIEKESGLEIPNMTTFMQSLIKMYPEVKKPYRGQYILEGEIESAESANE
The experiment is described as follows: protein binding microarray; Rok is a gene silencer of Bacillus subtilis; high values mean tight binding. The following applies: protein: recombinant; tags: GST (pTH5325, pDEST15-Magic modified); dsDNA, one strand shown. An outline of the steps: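 Every oligonucleotide joins a 25-mer constant primer to a 35-mer variable part drawn from a de Bruijn sequence of order 10, so each non-palindromic 8-mer appears at least 32 times and each palindromic 8-mer 16 times. The preference for every 8-mer is reported as a unitless, rank-based enrichment score (E-score). This score spans 0.5 for the most favored 8-mer to −0.5 for the most disfavored.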
Turning to CCTAATCC, the binding signal stood at 0.0562 E-score.

For the sequence AGTAGTAC, the binding signal came out at 0.356 E-score. The figure for TGTTAAAA is -0.0158 E-score; for TCATGGAA it is -0.0558 E-score. The figure for CCTTCAAC is -0.0251 E-score; for AAGTGGTA it is 0.385 E-score. In the case of ATTAAAAT it was 0.218 E-score.

On to AGTTGCCA, for which the binding signal was 0.0801 E-score. In the case of ACAGTAGA, the binding signal was 0.364 E-score. AAAACTTG: the binding signal was determined as -0.0585 E-score.

With AACGTGGA, the binding signal was 0.103 E-score.

With GCTAATTA, the binding signal turned out to be 0.289 E-score. In the case of TAAATATA it was 0.378 E-score; in that of ATTCTATA, 0.224 E-score. Consider GGGAAGGA, for which the binding signal amounted to -0.18 E-score. The figure for ACATCAAA is 0.02 E-score. As for GAATGGTC, the binding signal is -0.121 E-score. The figure for ATCGTTTG is -0.0549 E-score.

With TACAGGAA, the binding signal is 0.0535 E-score. TAAATCGA: the binding signal was 0.0722 E-score. The figure for ACCGCAAG is -0.109 E-score; for AGCTACGA it is 0.191 E-score; for ACCTATGC it is -0.0256 E-score. The figure for TATAGATA is 0.368 E-score. Consider CGACAACC, for which the binding signal was -0.054 E-score.

With AGTAAATG, the binding signal is 0.205 E-score.

AGCTAGTA: the binding signal was found to be 0.336 E-score. The figure for ATCTATCA is 0.451 E-score. For the sequence CTTTTTTA, the binding signal was -0.151 E-score. The figure for AGTATTTA is 0.301 E-score; for TCCCTAAA it is -0.186 E-score. Regarding CTAGATTA, the binding signal is 0.312 E-score. The figure for GGATATAC is 0.288 E-score. Regarding AATACTAC, the binding signal stood at 0.383 E-score. Turning to CAGTAAAA, the binding signal came to 0.188 E-score. In the case of ACCTACAT it was 0.227 E-score. In the case of CTCGCTCA it was -0.0517 E-score; in that of ACTTTTGA, 0.0573 E-score. Regarding ACATATGT, the binding signal stood at 0.4 E-score. The figure for ATGCGCGG is -0.168 E-score; for AAAGTGAC it is -0.0335 E-score; for ATATAGAG it is 0.165 E-score. Turning to CACTAACG, the binding signal is -0.157 E-score. With GCGCAATA, the binding signal is 0.0439 E-score. As for GCTACCAC, the binding signal worked out at 0.0411 E-score. GGCTAGAC: the binding signal is -0.152 E-score. In the case of CTCTTAGA it was -0.0403 E-score.

With TTACTAAA, the binding signal stood at 0.335 E-score.

With AGAGCCAG, the binding signal was -0.194 E-score. In the case of AGAACTGG it was -0.0864 E-score; in that of CTGACATA, -0.188 E-score. As to TAAGTACA, the binding signal came to 0.35 E-score.

Regarding GGATATAA, the binding signal is 0.3 E-score. The figure for AGCTACAC is 0.169 E-score. The figure for CTTATGTA is 0.0579 E-score; for ATTGACCG it is -0.00184 E-score; for AAAATATA it is 0.399 E-score. Take GCGTGAGA: the binding signal is -0.00817 E-score. In the case of ACTAGCTA it was 0.397 E-score. On to AATACTGT, for which the binding signal worked out at 0.083 E-score. The figure for AGTACAAG is 0.247 E-score.

As to GACTACCA, the binding signal was 0.141 E-score. In the case of ATGTGCAC it was -0.0271 E-score; in that of AGATATAA, 0.282 E-score; in that of GTAGTTTA, 0.423 E-score. GGTATACA: the binding signal stood at 0.15 E-score. The figure for GCAAACAA is -0.173 E-score; for CTTTATAC it is 0.227 E-score. GTAGAAAA: the binding signal was 0.384 E-score. In the case of TACTAGGA it was 0.115 E-score; in that of CAGTAGTC, -0.151 E-score; in that of ATAGGTAC, 0.257 E-score. In the case of GGTAATTA it was 0.395 E-score; in that of CAGCCCAG, -0.136 E-score. On to GCATCTGA, for which the binding signal amounted to -0.0514 E-score. In the case of AAATAGTT it was 0.406 E-score. The figure for AATTTCGC is 0.151 E-score; for ATCTACGA it is 0.333 E-score; for CAACAGTA it is 0.315 E-score. In the case of ATCTAGTG it was 0.364 E-score; in that of CAGAAATA, 0.254 E-score. AGAGCGAA: the binding signal stood at -0.138 E-score. Regarding ATAGAATA, the binding signal was determined as 0.354 E-score. Take CCTATCTA: the binding signal was 0.319 E-score.

Take AAACTATC: the binding signal came to 0.36 E-score.

For CATCCATC, the binding signal worked out at -0.0668 E-score. On to GCTATGTA, for which the binding signal is 0.226 E-score. In the case of CAAAACTC it was 0.162 E-score; in that of ACCTCACT, -0.0237 E-score. The figure for ATGCTATA is 0.35 E-score; for GTAAACGA it is -0.119 E-score. In the case of GGACTTTA it was -0.19 E-score; in that of CATATATC, 0.279 E-score; in that of AGGTAGAG, 0.118 E-score. Consider AACATATT, for which the binding signal was determined as 0.24 E-score.

Turning to TATAATAA, the binding signal is 0.374 E-score. The figure for GTTAATGA is 0.082 E-score. The figure for TTCTTCAA is -0.0566 E-score; for GTACTTAA it is 0.314 E-score. The figure for GGTTATTA is 0.0524 E-score. With CGACATGC, the binding signal was -0.104 E-score. In the case of GATATCAA it was 0.158 E-score. In the case of AACGAGAG it was -0.0985 E-score; in that of CCAATTAC, 0.0758 E-score. In the case of CTCTATAA it was 0.0363 E-score.

For the sequence CCCTTCGC, the binding signal amounted to -0.198 E-score. In the case of CATATATA it was 0.353 E-score; in that of TAATATAA, 0.309 E-score. AAAACTAT: the binding signal worked out at 0.415 E-score. The figure for ATATAGAA is 0.347 E-score. The figure for ACCGGTAA is 0.192 E-score; for GTTATATA it is 0.31 E-score; for CGCGATTA it is 0.0183 E-score. As to AGTAAAAG, the binding signal came out at 0.267 E-score. The figure for AATTATAA is 0.274 E-score; for CAATGGGC it is -0.197 E-score; for GTAATTTA it is 0.353 E-score. The figure for CTATAAAC is 0.291 E-score; for CGAAGGAG it is -0.0169 E-score. In the case of GGTAGTCA it was 0.192 E-score; in that of CATTACTA, 0.32 E-score.

As for GGAGTAGA, the binding signal came to 0.102 E-score. Turning to CTAGCTAG, the binding signal worked out at 0.294 E-score.

Consider CACTATTA, for which the binding signal is 0.202 E-score. The figure for GTTATTTA is 0.273 E-score; for CTTGACGA it is -0.14 E-score.

Consider ATAGTTAC, for which the binding signal was determined as 0.254 E-score. The figure for ACTAATTA is 0.444 E-score; for CATACTAC it is 0.284 E-score; for AGAACGCC it is 0.0453 E-score. The figure for ACTAGAAA is 0.4 E-score; for GCGTAAAA it is 0.139 E-score; for CTAAAAAA it is 0.168 E-score. Take AAACAAGA: the binding signal was 0.025 E-score. In the case of GTTCTACA it was 0.247 E-score. On to CGTGTAAC, for which the binding signal is 0.0552 E-score. In the case of ACTTATAT it was 0.29 E-score; in that of ATACAGTA, 0.385 E-score; in that of GCTAAATA, 0.32 E-score. The figure for CCTAGTAC is 0.0475 E-score; for AGTTTGTC it is 0.0866 E-score. In the case of AATATAGT it was 0.337 E-score; in that of GTTAAAAC, 0.0593 E-score. For the sequence ACTACTAT, the binding signal was determined as 0.46 E-score. With CAAACTCC, the binding signal was -0.063 E-score. The figure for ACGATGCT is 0.0784 E-score; for GAAAGTAA it is 0.226 E-score; for ACTATTCT it is 0.217 E-score. The figure for CGATTATA is 0.261 E-score; for ATGGTACA it is 0.199 E-score; for CATTAATA it is 0.186 E-score. Take ACTCAGGC: the binding signal is -0.123 E-score. For the sequence ATATTTAA, the binding signal worked out at 0.338 E-score. In the case of ATAAACGG it was 0.19 E-score. The figure for GATAAGTA is 0.238 E-score; for CTGGTATA it is 0.205 E-score; for AGTTACAG it is 0.193 E-score. The figure for AATACAGG is -0.0587 E-score. Take GACTAGTC: the binding signal was 0.0585 E-score. With CTCTTTAC, the binding signal was determined as 0.0967 E-score. In the case of CTAAGTAA it was 0.266 E-score. In the case of CAGACGCA it was -0.191 E-score; in that of ACCAGTAT, 0.196 E-score. In the case of ACTAACTG, the binding signal was 0.16 E-score. The figure for AAGCAAGC is -0.165 E-score; for AGCTACTG it is 0.233 E-score. In the case of ATTACCAA it was 0.333 E-score; in that of GATAAGAC, 0.14 E-score.

With ACCTCTCG, the binding signal is 0.00338 E-score. In the case of GAACGTTC it was 0.053 E-score.

With AGAAATAC, the binding signal turned out to be 0.311 E-score. The figure for ATTTAATG is 0.105 E-score.

For the origin of these results see article PMC6212790, “How bacterial xenogeneic silencer rok distinguishes foreign from self DNA in its resident genome”.
